# Measurements: ChEMBL document CHEMBL2218924, “A broad activity screen in support of a chemogenomic map for kinase signalling research and drug discovery” (Biochem J, 2013)
# Columns and labels:
# [1] = target: Tyrosine-protein kinase SYK (Homo sapiens) (UniProt P43405); conditions: at 10 µM
# [2] = target: T1, Mitogen-activated protein kinase kinase kinase 7 (Homo sapiens) (UniProt O43318); conditions: at 1 µM
# T1 sequence (whole entry): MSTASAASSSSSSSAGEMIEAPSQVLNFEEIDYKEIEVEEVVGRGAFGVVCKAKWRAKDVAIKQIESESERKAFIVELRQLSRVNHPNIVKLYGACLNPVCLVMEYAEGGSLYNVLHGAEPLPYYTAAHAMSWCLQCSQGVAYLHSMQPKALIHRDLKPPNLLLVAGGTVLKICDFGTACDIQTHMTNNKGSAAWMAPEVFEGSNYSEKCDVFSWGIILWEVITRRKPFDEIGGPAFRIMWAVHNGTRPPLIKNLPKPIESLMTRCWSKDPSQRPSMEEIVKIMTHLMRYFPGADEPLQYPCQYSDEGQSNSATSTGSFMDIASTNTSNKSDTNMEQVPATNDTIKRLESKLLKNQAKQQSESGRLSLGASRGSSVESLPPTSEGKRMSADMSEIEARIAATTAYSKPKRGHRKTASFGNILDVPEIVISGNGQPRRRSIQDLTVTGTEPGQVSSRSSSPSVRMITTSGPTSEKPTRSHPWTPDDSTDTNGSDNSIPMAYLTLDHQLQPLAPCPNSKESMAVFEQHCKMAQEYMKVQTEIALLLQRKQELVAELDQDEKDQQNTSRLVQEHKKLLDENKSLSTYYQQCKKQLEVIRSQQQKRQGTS
# [3] = target: T1, Mitogen-activated protein kinase kinase kinase 7 (Homo sapiens); conditions: at 10 µM
# [4] = target: T2, Serine/threonine-protein kinase TAO1 (Homo sapiens) (UniProt Q7L7X3); conditions: at 1 µM
# T2 sequence (whole entry): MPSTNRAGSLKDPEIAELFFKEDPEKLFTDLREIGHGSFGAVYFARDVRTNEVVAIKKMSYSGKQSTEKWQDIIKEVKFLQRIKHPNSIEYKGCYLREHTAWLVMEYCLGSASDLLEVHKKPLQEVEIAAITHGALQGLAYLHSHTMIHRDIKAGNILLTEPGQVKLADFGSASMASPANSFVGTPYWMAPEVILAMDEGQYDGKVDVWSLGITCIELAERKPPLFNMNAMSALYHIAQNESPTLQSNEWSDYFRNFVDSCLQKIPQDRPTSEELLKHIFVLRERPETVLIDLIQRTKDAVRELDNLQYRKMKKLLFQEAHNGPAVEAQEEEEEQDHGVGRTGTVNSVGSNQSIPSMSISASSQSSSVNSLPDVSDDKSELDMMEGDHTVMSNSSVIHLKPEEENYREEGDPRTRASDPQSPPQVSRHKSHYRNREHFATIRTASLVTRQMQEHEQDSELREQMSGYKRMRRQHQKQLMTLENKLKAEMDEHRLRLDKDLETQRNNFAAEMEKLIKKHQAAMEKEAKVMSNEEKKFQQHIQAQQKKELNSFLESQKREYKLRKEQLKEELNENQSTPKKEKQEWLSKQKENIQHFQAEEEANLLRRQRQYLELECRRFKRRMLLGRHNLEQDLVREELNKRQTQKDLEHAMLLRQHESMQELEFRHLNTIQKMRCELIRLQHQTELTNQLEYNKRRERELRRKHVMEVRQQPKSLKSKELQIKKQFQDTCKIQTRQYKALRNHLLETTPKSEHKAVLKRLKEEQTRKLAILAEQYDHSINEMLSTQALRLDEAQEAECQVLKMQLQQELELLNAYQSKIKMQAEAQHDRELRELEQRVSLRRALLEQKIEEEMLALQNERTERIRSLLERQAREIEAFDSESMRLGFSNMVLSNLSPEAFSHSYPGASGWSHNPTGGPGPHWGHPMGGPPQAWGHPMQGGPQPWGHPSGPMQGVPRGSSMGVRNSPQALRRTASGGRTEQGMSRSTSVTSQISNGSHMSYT
# [5] = target: T2, Serine/threonine-protein kinase TAO1 (Homo sapiens); conditions: at 10 µM
# [6] = target: T3, Serine/threonine-protein kinase TAO2 (Homo sapiens) (UniProt Q9UL54); conditions: at 1 µM
# T3 sequence (whole entry): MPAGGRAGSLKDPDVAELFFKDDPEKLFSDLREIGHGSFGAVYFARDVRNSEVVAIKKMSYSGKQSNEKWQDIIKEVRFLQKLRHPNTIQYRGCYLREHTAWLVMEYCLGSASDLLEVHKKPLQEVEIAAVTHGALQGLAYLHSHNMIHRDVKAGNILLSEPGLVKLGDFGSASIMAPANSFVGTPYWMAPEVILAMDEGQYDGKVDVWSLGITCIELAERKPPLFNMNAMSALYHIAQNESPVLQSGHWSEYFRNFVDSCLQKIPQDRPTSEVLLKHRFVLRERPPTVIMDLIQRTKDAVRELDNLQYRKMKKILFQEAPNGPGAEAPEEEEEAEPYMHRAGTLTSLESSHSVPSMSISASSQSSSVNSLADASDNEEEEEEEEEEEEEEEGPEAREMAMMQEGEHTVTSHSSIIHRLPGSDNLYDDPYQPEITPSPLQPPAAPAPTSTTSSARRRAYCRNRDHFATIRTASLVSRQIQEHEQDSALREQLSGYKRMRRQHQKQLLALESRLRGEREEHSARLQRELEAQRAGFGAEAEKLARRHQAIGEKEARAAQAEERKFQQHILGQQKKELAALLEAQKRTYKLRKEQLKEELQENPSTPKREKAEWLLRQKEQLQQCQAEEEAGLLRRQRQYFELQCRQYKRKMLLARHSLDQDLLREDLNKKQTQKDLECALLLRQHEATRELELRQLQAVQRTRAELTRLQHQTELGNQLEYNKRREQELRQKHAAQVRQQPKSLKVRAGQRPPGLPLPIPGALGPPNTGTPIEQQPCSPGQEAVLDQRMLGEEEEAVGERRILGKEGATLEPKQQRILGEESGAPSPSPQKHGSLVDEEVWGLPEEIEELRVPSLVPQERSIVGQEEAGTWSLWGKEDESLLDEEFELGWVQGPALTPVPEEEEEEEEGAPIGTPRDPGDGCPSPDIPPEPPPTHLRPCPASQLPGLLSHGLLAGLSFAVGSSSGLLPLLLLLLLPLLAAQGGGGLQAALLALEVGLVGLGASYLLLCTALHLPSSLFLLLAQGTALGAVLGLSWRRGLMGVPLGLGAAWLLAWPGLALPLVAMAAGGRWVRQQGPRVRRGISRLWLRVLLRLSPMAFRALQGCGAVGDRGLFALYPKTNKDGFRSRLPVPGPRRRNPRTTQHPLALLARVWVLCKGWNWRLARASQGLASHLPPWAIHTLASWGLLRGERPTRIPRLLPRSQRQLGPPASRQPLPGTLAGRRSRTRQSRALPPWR
# [7] = target: T3, Serine/threonine-protein kinase TAO2 (Homo sapiens); conditions: at 10 µM
# [8] = target: T4, Serine/threonine-protein kinase TAO3 (Homo sapiens) (UniProt Q9H2K8); conditions: at 1 µM
# T4 sequence (whole entry): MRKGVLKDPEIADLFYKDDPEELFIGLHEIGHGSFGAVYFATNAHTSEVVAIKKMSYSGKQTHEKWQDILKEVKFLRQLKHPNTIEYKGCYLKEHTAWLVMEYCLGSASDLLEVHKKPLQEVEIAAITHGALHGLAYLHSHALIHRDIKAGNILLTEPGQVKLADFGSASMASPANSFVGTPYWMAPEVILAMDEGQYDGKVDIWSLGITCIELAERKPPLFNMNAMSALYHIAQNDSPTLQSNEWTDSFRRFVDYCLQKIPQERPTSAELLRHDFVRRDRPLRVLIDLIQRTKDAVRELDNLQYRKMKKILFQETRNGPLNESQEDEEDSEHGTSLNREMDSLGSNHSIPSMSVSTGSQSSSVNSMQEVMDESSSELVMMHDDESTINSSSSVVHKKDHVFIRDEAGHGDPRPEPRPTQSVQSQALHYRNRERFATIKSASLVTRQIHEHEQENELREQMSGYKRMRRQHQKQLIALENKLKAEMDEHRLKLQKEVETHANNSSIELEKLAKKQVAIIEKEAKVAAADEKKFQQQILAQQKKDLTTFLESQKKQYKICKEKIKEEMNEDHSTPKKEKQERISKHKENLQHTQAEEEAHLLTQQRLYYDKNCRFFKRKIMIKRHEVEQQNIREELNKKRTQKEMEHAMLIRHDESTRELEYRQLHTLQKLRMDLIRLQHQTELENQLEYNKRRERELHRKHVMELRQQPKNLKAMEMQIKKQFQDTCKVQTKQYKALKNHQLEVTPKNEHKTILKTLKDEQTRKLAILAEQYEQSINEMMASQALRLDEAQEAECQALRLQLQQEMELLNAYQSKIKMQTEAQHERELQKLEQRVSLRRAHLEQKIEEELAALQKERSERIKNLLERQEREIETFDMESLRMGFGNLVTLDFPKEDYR
# [9] = target: T4, Serine/threonine-protein kinase TAO3 (Homo sapiens); conditions: at 10 µM
# [10] = target: T5, Serine/threonine-protein kinase TBK1 (Homo sapiens) (UniProt Q9UHD2); conditions: at 1 µM
# T5 sequence (whole entry): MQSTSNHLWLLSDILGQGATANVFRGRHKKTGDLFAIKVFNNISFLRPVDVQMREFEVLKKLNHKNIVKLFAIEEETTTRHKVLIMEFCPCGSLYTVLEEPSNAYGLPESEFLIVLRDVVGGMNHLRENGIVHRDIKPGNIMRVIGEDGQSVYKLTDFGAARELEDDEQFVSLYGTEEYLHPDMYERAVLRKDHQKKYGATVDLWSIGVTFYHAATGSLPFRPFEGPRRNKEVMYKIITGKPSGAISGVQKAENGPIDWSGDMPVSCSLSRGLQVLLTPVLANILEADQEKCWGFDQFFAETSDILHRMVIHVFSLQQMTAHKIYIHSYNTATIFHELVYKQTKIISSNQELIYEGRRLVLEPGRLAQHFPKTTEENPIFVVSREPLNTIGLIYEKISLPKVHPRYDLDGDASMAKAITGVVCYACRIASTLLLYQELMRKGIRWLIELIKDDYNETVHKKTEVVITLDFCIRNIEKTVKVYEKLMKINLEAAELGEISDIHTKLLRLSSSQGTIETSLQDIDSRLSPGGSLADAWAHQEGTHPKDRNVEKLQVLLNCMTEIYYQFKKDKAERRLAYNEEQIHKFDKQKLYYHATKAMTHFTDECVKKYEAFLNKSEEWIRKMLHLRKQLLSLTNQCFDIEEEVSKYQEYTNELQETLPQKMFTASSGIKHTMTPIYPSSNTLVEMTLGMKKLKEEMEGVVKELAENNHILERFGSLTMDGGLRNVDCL
# [11] = target: T5, Serine/threonine-protein kinase TBK1 (Homo sapiens); conditions: at 10 µM
# [12] = target: T6, TGF-beta receptor type-1 (Homo sapiens) (UniProt P36897); conditions: at 1 µM
# T6 sequence (whole entry): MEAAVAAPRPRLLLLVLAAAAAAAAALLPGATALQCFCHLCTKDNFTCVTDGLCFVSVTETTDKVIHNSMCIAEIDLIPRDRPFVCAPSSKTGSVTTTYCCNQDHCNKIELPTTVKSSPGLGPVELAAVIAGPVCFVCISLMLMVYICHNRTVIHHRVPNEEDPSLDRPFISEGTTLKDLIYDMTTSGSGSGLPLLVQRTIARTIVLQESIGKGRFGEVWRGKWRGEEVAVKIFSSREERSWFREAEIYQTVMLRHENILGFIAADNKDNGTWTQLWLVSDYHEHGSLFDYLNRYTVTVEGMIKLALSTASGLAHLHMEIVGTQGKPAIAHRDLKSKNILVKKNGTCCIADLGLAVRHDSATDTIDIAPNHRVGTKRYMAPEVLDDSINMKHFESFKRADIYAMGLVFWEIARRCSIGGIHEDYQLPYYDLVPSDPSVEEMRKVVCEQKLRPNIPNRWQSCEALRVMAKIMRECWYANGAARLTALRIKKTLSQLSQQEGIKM
# [13] = target: T6, TGF-beta receptor type-1 (Homo sapiens); conditions: at 10 µM
# [14] = target: Insulin-like growth factor 1 receptor (Homo sapiens) (UniProt P08069); conditions: at 10 µM
# Chain of Insulin-like growth factor 1 receptor (Homo sapiens) (P08069 31-736 limits assumed): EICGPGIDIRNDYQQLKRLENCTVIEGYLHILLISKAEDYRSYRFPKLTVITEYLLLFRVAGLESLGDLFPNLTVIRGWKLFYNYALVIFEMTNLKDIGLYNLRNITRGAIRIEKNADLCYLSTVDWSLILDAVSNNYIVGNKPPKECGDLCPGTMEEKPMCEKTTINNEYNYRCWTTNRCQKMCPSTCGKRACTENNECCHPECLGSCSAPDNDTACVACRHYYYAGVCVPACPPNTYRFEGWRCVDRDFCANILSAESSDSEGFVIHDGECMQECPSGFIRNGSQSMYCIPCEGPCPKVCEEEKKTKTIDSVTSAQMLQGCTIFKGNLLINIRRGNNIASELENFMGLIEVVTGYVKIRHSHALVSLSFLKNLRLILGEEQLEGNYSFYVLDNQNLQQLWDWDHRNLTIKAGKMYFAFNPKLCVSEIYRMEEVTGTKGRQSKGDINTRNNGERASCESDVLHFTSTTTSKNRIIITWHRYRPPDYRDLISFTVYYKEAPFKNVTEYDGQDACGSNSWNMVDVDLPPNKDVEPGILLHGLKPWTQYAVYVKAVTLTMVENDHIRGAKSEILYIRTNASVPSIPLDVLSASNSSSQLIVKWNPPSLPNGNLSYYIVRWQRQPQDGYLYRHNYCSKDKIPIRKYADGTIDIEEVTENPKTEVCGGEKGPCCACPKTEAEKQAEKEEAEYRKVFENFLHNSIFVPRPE
# Chain of Insulin-like growth factor 1 receptor (Homo sapiens) (P08069 741-1367 limits assumed): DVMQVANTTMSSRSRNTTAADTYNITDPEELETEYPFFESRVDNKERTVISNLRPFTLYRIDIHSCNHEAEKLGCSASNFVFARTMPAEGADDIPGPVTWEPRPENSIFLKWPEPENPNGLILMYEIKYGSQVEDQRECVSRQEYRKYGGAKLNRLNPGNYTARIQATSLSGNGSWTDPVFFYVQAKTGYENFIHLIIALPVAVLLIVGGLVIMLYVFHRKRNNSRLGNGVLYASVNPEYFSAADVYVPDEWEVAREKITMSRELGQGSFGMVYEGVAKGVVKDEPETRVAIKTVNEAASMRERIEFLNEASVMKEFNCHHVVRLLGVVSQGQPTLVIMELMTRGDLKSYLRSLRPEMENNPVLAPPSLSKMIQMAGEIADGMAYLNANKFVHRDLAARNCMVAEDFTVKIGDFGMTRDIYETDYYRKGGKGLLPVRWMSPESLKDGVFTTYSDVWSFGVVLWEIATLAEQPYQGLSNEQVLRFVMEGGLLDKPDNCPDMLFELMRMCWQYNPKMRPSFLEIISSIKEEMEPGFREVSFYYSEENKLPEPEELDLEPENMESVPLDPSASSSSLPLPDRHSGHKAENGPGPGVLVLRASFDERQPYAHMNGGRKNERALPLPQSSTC
# [15] = target: T7, Inhibitor of nuclear factor kappa-B kinase subunit beta (Homo sapiens) (UniProt O14920); conditions: at 10 µM
# T7 sequence (whole entry): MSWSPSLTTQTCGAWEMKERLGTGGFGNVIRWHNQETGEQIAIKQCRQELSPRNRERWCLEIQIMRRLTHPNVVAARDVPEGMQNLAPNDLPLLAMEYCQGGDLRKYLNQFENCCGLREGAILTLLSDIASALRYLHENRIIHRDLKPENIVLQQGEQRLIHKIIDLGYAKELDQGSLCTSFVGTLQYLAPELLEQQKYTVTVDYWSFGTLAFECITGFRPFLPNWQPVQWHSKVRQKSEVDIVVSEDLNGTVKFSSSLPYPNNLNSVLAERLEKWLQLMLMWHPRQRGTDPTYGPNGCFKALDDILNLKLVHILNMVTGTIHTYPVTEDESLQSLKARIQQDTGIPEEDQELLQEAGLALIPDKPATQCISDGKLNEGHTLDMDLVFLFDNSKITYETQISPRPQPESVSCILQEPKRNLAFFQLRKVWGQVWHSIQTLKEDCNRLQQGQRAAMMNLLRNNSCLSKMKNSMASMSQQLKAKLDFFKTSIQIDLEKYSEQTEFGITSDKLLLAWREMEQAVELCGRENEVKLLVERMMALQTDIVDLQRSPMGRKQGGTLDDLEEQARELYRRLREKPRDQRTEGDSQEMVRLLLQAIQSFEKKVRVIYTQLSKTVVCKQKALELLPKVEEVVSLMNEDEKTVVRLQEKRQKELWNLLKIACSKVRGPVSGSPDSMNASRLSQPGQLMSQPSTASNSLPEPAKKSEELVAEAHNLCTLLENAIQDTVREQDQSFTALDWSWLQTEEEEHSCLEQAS
compound,measurement,setting,value
Nc1nc(Nc2ccc(S(N)(=O)=O)cc2)nn1C(=O)c1c(F)cccc1F,residual activity,[1],11%
same,residual activity,[2],82%
same,residual activity,[3],34%
same,residual activity,[4],15%
same,residual activity,[5],4%
same,residual activity,[6],6%
same,residual activity,[7],2%
same,residual activity,[8],18%
same,residual activity,[9],4%
same,residual activity,[10],72%
same,residual activity,[11],19%
same,residual activity,[12],105%
same,residual activity,[13],62%
same,residual activity,[14],63%
same,residual activity,[15],69%
